Screening data as filed in PubChem BioAssay.
Rows were chosen to be rich in hits. Some 6.7% of all compounds tested hit in one or more screens of this group.
T_cruzi_growth-1 – T. cruzi proliferation inhibition; T. cruzi beta-gal in NIH3T3, GalScreen luminescence, 90 h; inhibition, % at 8.34 µM; actives 5.9% (n = 77,000); AID 624255;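 active means mean inhibition above about 93%, with at least 55% of replicates each passing it, limit read from the data, passing the limit was not always enough; inconclusive means only one of those two conditions holds; inactive means neither condition holds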
C_diff_HTS – inhibitors of Clostridium difficile growth; growth activity, negative = inhibition, % at 16 µg/mL (by protocol); actives 0.25% (n = 86,000); Clostridium difficile clinical isolate growth, OD600, 24 h; stronger effect = lower value;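 active means mean growth activity at or below -80% and every replicate also at or below -80%; inconclusive means mean at or below -80% but some replicate above -80%; inactive means mean growth activity above -80%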;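 further: 0% = DMSO wells and -100% = levofloxacin 16 µg/mL wells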
Pf_Dd2_growth – P. falciparum Dd2 growth inhibition. SYBR Green, 72 h; stronger effect = lower value. activity change, % at 10 µM. actives 2.3% (n = 94,000). AID 1159554; in the data active means activity change below about -80%; inconclusive means no clear call, values can overlap the other calls
T_cruzi_growth-2 – Trypanosoma cruzi proliferation inhibition. shares compounds with T_cruzi_growth-1. T. cruzi beta-gal in NIH3T3, GalScreen luminescence, 90 h. inhibition, % at 8.35 µM. actives 72% (n = 5,600);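 active means mean replicate inhibition above about 95% and at least 55% of replicates individually reaching it, limit read from the data; inconclusive means only one of the two criteria is met; inactive means neither criterion is met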
T_cruzi_growth-3 – Trypanosoma cruzi proliferation inhibition; shares compounds with T_cruzi_growth-1; T. cruzi beta-gal in NIH3T3, GalScreen luminescence, 90 h; inhibition, % at 2.09 µM; actives 21% (n = 5,600); AID 651740;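 active means mean inhibition above about 95%, with at least 55% of replicates also reaching it, limit read from the data; inconclusive means meets just one of the two conditions; inactive means meets neither condition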;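 further: plate controls were neutral control median for no effect and positive control median for full effect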
NIH3T3_tox – NIH/3T3 (mouse) viability loss | actives 14% (n = 5,600) | NIH/3T3 viability, CellTiter-Glo ATP luminescence, 90 h | AID 651742 | cytotoxicity (signal decrease), % at 8.35 µM | shares compounds with T_cruzi_growth-1;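 active means mean signal decrease across replicates above about 35% based on untreated-well scatter, with enough replicates individually passing, limit read from the data; inconclusive means no rule stated though some were filed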;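 further: 0% = median of neutral control wells and 100% = median of positive control wells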
NIH3T3_tox_2 – kills mouse NIH/3T3 fibroblasts; shares compounds with T_cruzi_growth-1; NIH/3T3 viability, CellTiter-Glo ATP luminescence, 90 h; inhibition, % at 24.9 µM; actives 56% (n = 5,600); AID 651744;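 active means mean loss of cell viability signal at or above a set limit, and enough replicates individually reaching it; inconclusive means meets only the mean limit or only the replicate share; inactive means meets neither condition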;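 further: 0% = median of neutral control wells and 100% = median of positive control wells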
* hit, by the source's call; ? = inconclusive; nt = no result given.

SMILES T_cruzi_growth-1 C_diff_HTS Pf_Dd2_growth T_cruzi_growth-2 T_cruzi_growth-3 NIH3T3_tox NIH3T3_tox_2
N#C[C@H]1[C@@H](c2ccccc2)[C@@H](CO)N1S(=O)(=O)c1ccc(-c2ccccc2)cc1 96* 0 -9 102* 77 10 23
Cc1ccc(S(=O)(=O)Nc2ccc3c(c2)C(=O)N([C@@H](C)CO)C[C@H](C)[C@@H](CN(C)Cc2ccc(Cl)c(Cl)c2)O3)cc1 92 32 -10 nt nt nt nt
O=C(C[C@@H]1C[C@@H]2c3cc(NC(=O)CC4CC4)ccc3O[C@@H]2[C@@H](CO)O1)NCc1cccc(F)c1 57 -15 -1 nt nt nt nt
CCNC(=O)[C@@H]1[C@@H](CO)[C@@H]2Cn3c(ccc(-c4ccc(OC)cc4)c3=O)[C@@H]2N1Cc1ccccc1 100* 1 -21 6 -25 -13 0
C[C@@H]1CCCCO[C@H](CN(C)C(=O)C2CCCCC2)[C@H](C)CN([C@@H](C)CO)C(=O)c2cc(NC(=O)CCCCCC(=O)Nc3ccccc3N)ccc2O1 102 1 -74 nt nt nt nt
O=C(N[C@@H]1CC[C@H](CCNC(=O)c2ccccc2F)O[C@H]1CO)c1ccc2c(c1)OCO2 nt -3 -6 nt nt nt nt
CN1C(=O)c2cc(NC(=O)c3ccc(F)c(F)c3)ccc2OC[C@@H]2O[C@H](CC(=O)N[C@H]3CCN(Cc4ccccc4)C3)CC[C@@H]21 104* -15 nt 104* 82 0 32*
C[C@@H]1CN([C@H](C)CO)C(=O)CCCn2cc(nn2)CO[C@@H]1CN(C)C(=O)c1ccc(N2CCN(C)CC2)cc1 120* 1 2 -38 -60 -12 -15
C[C@@H]1CN([C@@H](C)CO)C(=O)Cc2cc(NC(=O)C3CC3)ccc2O[C@H]1CN(C)Cc1ccc(-c2ccccc2)cc1 114* 5 -8 102* 85 11 103*
C[C@@H]1CN([C@H](C)CO)S(=O)(=O)c2ccc(C#CCN(C)C)cc2O[C@H]1CN(C)Cc1ccccc1 107* -2 -58 97* 84 45* 104*
O=C(N[C@H]1CC[C@H](CCNS(=O)(=O)c2ccccc2)O[C@H]1CO)c1cnccn1 -8 -2 1 nt nt nt nt
COc1ccccc1CN1[C@H](C(=O)NCCc2ccncc2)[C@@H](CO)[C@@H]2Cn3c(cccc3=O)[C@@H]21 19 -3 nt nt nt nt nt
COc1ccc(NC(=O)N2CC(=O)N3[C@@H](CO)[C@@H](c4ccc(C#CCC5CCCC5)cc4)[C@@H]3C2)cc1 nt 2 -26 nt nt nt nt
Cc1ccc(S(=O)(=O)N(C)C[C@@H]2OCCCC[C@@H](C)Oc3ccc(NC(=O)C4CCCCC4)cc3C(=O)N([C@@H](C)CO)C[C@H]2C)cc1 81 nt -62 nt nt nt nt
COCC(=O)N(C)C[C@H]1Oc2cc(-c3ccccc3F)ccc2S(=O)(=O)N([C@@H](C)CO)C[C@H]1C nt -5 4 nt nt nt nt
C[C@@H]1CCCCO[C@H](CN(C)C(=O)Nc2ccc3c(c2)OCO3)[C@@H](C)CN([C@H](C)CO)C(=O)c2cc(NC(=O)C3CCCCC3)ccc2O1 53 -2 -33 nt nt nt nt
CN1c2ccc(-c3ccc(F)cc3)cc2[C@@H]2[C@@H](CCN2C(=O)Cc2ccccn2)[C@@H]1CO 56 -13 -29 nt nt nt nt
CC(=O)N1[C@@H](CO)[C@@H](c2ccccc2)[C@@H]1CN(CC1CCC1)C(=O)CN(C)C 98* 5 -6 30 -18 8 22
O=C(C[C@@H]1C[C@@H]2c3cc(NC(=O)Nc4ccc(C(F)(F)F)cc4)ccc3O[C@@H]2[C@@H](CO)O1)NCc1ccc(Cl)cc1 112* nt -45 109* 24 -21 -1
CC(C)CC#Cc1ccc2c(c1)O[C@@H](CN(C)C(=O)Cc1ccncc1)[C@@H](C)CN([C@@H](C)CO)S2(=O)=O ? 8 ? 103* 72 12 75*
C[C@@H]1CCCCO[C@@H](CN(C)C(=O)C2CCCCC2)[C@@H](C)CN([C@@H](C)CO)C(=O)c2cc(N(C)C)ccc2O1 47 -4 15 nt nt nt nt
CC(C)NC(=O)Nc1ccc2c(c1)C(=O)N([C@H](C)CO)C[C@@H](C)[C@H](CN(C)S(=O)(=O)c1ccc(Cl)cc1)OCCCC[C@@H](C)O2 72 10 -76 nt nt nt nt
C[C@H](CO)N1C[C@H](C)[C@H](CN(C)C(=O)CC2CC2)Oc2cc(-c3cccnc3)ccc2S1(=O)=O 58 -2 -16 nt nt nt nt
C[C@H]1CCCCO[C@@H](CN(C)C(=O)Nc2ccc3c(c2)OCO3)[C@@H](C)CN([C@@H](C)CO)C(=O)c2cc(NC(=O)Nc3ccccc3)ccc2O1 117* -9 -3 111* 6 -15 -2
COc1ccc(-c2ccc3c(c2)[C@@H]2[C@@H](CCN2S(=O)(=O)c2ccccc2F)[C@@H](CO)N3)cc1 23 -22 -40 nt nt nt nt
SMILES T_cruzi_growth-1 C_diff_HTS Pf_Dd2_growth T_cruzi_growth-2 T_cruzi_growth-3 NIH3T3_tox NIH3T3_tox_2
CC(C)CC#Cc1ccc2c(c1)O[C@@H](CN(C)C(=O)C1CCOCC1)[C@@H](C)CN([C@H](C)CO)S2(=O)=O 84 1 -20 nt nt nt nt
O=C(c1ccc(F)cc1)N1CC(=O)N2[C@H](C1)[C@H](c1ccc(C#Cc3ccc(F)cc3)cc1)[C@@H]2CO nt -1 -13 nt nt nt nt
COc1ccc(-c2ccc3c(c2)O[C@H](CN(C)Cc2cccnc2)[C@@H](C)CN([C@H](C)CO)S3(=O)=O)cc1 nt -13 -68 nt nt nt nt
C[C@H](CO)N1C[C@H](C)[C@@H](CN(C)Cc2ccc(Oc3ccccc3)cc2)Oc2c(NC(=O)Nc3ccc(C(F)(F)F)cc3)cccc2C1=O 129* 4 -36 101* 89 8 104*
CC(C)CC#Cc1ccc2c(c1)O[C@@H](CN(C)Cc1ccncc1)[C@H](C)CN([C@H](C)CO)S2(=O)=O 129* 21 -76 93 105* 61* 104*
Cc1ccc(S(=O)(=O)N(C)C[C@@H]2Oc3ccc(NS(=O)(=O)c4cccs4)cc3C(=O)N([C@H](C)CO)C[C@H]2C)cc1 -8 15 14 nt nt nt nt
C[C@@H]1CN([C@@H](C)CO)C(=O)CCCn2cc(nn2)CO[C@H]1CN(C)C(=O)C1CC1 ? 1 8 48 11 11 15
CO[C@H]1CN(C)C(=O)c2cc(NC(=O)NC(C)C)ccc2OC[C@@H](C)N(Cc2cncnc2)C[C@@H]1C 1 -5 26 nt nt nt nt
C[C@H]1CN([C@@H](C)CO)C(=O)c2cccc(NC(=O)C3CCCCC3)c2O[C@@H]1CN(C)S(=O)(=O)c1cccs1 1 -5 6 nt nt nt nt
CCC(=O)Nc1ccc2c(c1)OC[C@@H](C)N(C(=O)CC)C[C@H](C)[C@@H](OC)CN(C)C2=O 3 nt nt nt nt nt nt
COc1ccc(C#Cc2ccc3c(c2)[C@@H]2[C@@H](CCN2C(=O)C2CCCCC2)[C@@H](CO)N3)cc1 101* 5 -25 101* 86 27 95*
